Screens deposited in PubChem BioAssay by Center for Chemical Genomics, University of Michigan.
Dicer inh: blocks human Dicer maturation of pre-miR-21 | 47,000 tested, 6% active | AID 1347074 | cat-ELCCA pre-miR-21 Dicer processing, chemiluminescence; stronger effect = higher value | z-score at 25 µM; in the data active = z-score above about 3, passing the limit was not always enough;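 also: higher signal means more uncleaved substrate so more Dicer inhibition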
Of the large screens only hits and unclear results are named; the others gave an inactive call. The full list was thinned out, with hits kept by preference.

COc1ccc(/C(O)=C2\C(=O)C(=O)N(CCN3CCOCC3)C2c2ccc(F)cc2)cc1 (centres undefined)	Dicer inh 3.24
C=CCn1c(CSc2nc(-c3ccccc3)cn2-c2ccc(OC)cc2OC)n[nH]c1=S	Dicer inh 3.43
O=C(OC1CC1(Cl)Cl)c1ccccc1 (centres undefined)	none
CCN(CC)c1ccc(/C=C/c2noc(-c3ccccc3O)n2)cc1	none
CCn1ncc(Br)c1C(=O)Nc1ccc(N(C)C)cc1	none
Cc1cc(C)n2c(SC3CCCCC3NS(=O)(=O)c3ccc(Cl)cc3)nnc2n1 (centres undefined)	Dicer inh 3.6
COC(=O)CCC(=O)Nc1ccc(C)cc1	none
Nc1nonc1-c1nc2ccccc2n1Cc1ccc(Cl)cc1	none
O=C(CSc1ncn[nH]1)c1ccc(O)cc1O	none
CN(C)NC(=O)Cn1nnc(-c2cc(Cl)cc(Cl)c2)n1	none
Cc1cc(N2CCN(CCO)CC2)n2c(nc3ccccc32)c1C#N	Dicer inh 5.3
CCOC(=O)CSc1nc2nc(C)cc(C)c2c(=O)[nH]1	none
CCOc1ccc(C(=O)CC2(O)C(=O)N(CCc3ccccc3)c3ccc(Br)cc32)cc1 (centres undefined)	none
OCC#CCSc1nnc(-c2ccc(Cl)cc2)o1	none
CCOC(=O)c1cc(-c2ccccc2)n(CCNC(=O)OC(C)(C)C)c1C	none
COc1nc(-c2ccc(C)cc2)ccc1-c1noc(C(C)C)n1	none
Cc1ccc(C2CC(c3cccc(C)c3)n3ncnc3N2)cc1 (centres undefined)	none
COc1ccc2nc(C)cc(N3CCOCC3)c2c1	none
CCOC(CC(=O)NNC(=O)c1c(-c2c(F)cccc2Cl)noc1C)OCC	none
CSc1sc(C(=O)N2CCOCC2)cc1-c1nc(-c2ccc(Cl)cc2)cs1	none
Cc1onc(-c2ccccc2)c1CNC(=O)c1c(-c2ccccc2)noc1C	none
Cc1onc(-c2c(Cl)cccc2Cl)c1NC(=O)NC(=O)C12CC3CC(CC(C3)C1)C2	none
CCCCOc1ccc(C2c3c(oc4ccccc4c3=O)C(=O)N2c2nnc(C)s2)cc1OCC (centres undefined)	none
COc1ccc(C2=NN(C(=O)CCCC(=O)O)C(c3ccc(Cl)cc3)C2)cc1OC (centres undefined)	none
Cc1cccc(NC(NC(=O)c2cccnc2)(C(F)(F)F)C(F)(F)F)n1	none
CCC(C)[C@H](NC(=O)OC(C)(C)c1cc(OC)cc(OC)c1)C(=O)O (some centres undefined)	none
CC1(C)CC(=O)C2=C(C1)Nc1nc(-c3cccc(Cl)c3)nn1C2c1ccc(F)cc1 (centres undefined)	none
CC(C)C(=O)Nc1nc(NC(=O)C(C)C)nc(-c2ccccc2C(F)(F)F)n1	Dicer inh 3.2
Cc1cccc(-c2nc(N)nc(N)n2)c1	none
CCOC(=O)C1=C(C)NC2=C(C(=O)CC(C)(C)C2)C1c1c(C)nn(-c2ccccc2)c1C (centres undefined)	none
COc1ccc(C2C(C#N)=C3N=C(N)c4ccccc4N3C3=C2C(=O)CCC3)cc1 (centres undefined)	none
COC(=O)c1ccc(C2Nc3ccc(C)cc3-c3cc(C)nn32)cc1 (centres undefined)	none
Cc1ccc2c(c1)-c1cc(C)nn1C(c1cc(C)ccc1O)N2 (centres undefined)	none
CCC(=O)Nc1ccc(-c2nnc(C(F)(F)F)o2)cc1C	none
O=C(CCCC(=O)c1ccccc1)c1ccccc1	none
CC(N)=O	Dicer inh 4.06
COc1ccccc1C1CC(=O)Nc2cc3c(cc21)OCO3 (centres undefined)	none
FC(F)(F)c1oc(-c2ccc(Cl)cc2)cc1-c1nc(-c2cccs2)no1	none
Cc1ccc(NC(=O)c2ccsc2)cc1NS(C)(=O)=O	none
CCOC(=O)c1[nH]c(C)c(CC)c1C	Dicer inh 4.3
Cc1cc(C)c(CN2C(=O)C(=O)c3ccccc32)cc1CN1C(=O)C(=O)c2ccccc21	Dicer inh 3.6
CCCCCc1nc2scc(-c3ccc(OC)c(OC)c3)c2c(=O)o1	none
CCCCN1C(=O)C(O)(CC(=O)c2ccc(C)o2)c2cc(Br)ccc21 (centres undefined)	none
CCCCN1C(=O)C2(/C(=C(/O)c3ccc(Cl)cc3)C(=O)C(=O)N2CCCOC)c2ccccc21 (centres undefined)	none
N#CC1=C(SCc2ccccc2)SC(c2ccccc2O)NC1=O (centres undefined)	none
COc1nccnc1NS(=O)(=O)c1ccc(NC(=O)c2cc(Cl)cc(Cl)c2)cc1	none
Cc1ccc2cccc(OC(=O)c3ccco3)c2n1	none
CC1(CO)CSC(Nc2ccc(Cl)c(Cl)c2)=N1 (centres undefined)	none
CCOC(=O)/C(C#N)=C1\CCCc2cc(OC)ccc21	none
COc1ccc(CCN2C(=O)c3cccc4cc([N+](=O)[O-])cc(c34)C2=O)cc1OC	none
O=C1CC(c2cccc(Cl)c2)c2c(n[nH]c2-c2ccccc2)N1 (centres undefined)	none
CSC1=C(C#N)C(=O)NC(c2cccc3ccccc23)S1 (centres undefined)	none
c1cncc(CN2CNc3nc4ccccc4n3C2)c1	Dicer inh 3.01
CCOC(=O)Oc1cc2oc(=O)sc2cc1Cl	none
FC(F)(F)c1cccc(N=Cc2c(-c3ccccc3)nc3n2CCS3)c1	none
COC(=O)c1c(C)nc(C)c(C(=O)OC)c1-c1csc(S(=O)(=O)N2CCSCC2)c1	none
CN(C(=O)Cn1c(-c2nonc2N)nc2ccccc21)c1ccccc1	Dicer inh 4.1
Clc1ccc(-c2nn3c(-c4ccccc4)nnc3s2)cc1	Dicer inh 3.09
O=C(CCc1ccc(O)cc1)NNC(=S)Nc1ccc(F)cc1	none
C=CCn1c(SCC(C)=O)nnc1-c1ccc2ncccc2c1	none
FC(F)(F)c1nnc(Nc2cccnc2)s1	none
COc1ccc(C2C3=C(Nc4[nH]c(=O)[nH]c(=O)c42)c2ccccc2C3=O)cc1 (centres undefined)	none
CCCn1c(NCc2cccc(Br)c2)nc2ccccc21	none
C#CCNc1sc(C(C)=O)cc1[N+](=O)[O-]	none
CC1C/C(=N\Nc2ccc(I)cc2)c2cc(Cl)ccc2S1(=O)=O (centres undefined)	Dicer inh 4
COc1ccccc1N=C1SCC(=O)N1Cc1ccco1	Dicer inh 4
CN(C)/C=C/C(=O)c1ccc(C#N)cc1	none
COc1ccccc1NC(=O)N1c2ccccc2Sc2ccccc21	Dicer inh 3.15
Cc1nnsc1-c1nnc(-c2cccc3ccccc23)o1	none
O=C1c2ccccc2C(=O)C1c1ccc2ccccc2n1	none
CC(C)c1nc2sc3c(NCCCO)ncnc3c2c2c1CCCC2	none
O=[N+]([O-])c1ccc(Oc2ccc(Oc3ccc([N+](=O)[O-])cn3)c(-c3ccccc3)c2)nc1	none
O=C(Oc1ccc(Cl)cc1)c1sc2sccc2c1Cl	none
O=c1cc(CSc2ccc(Cl)cc2)[nH]n1-c1ccccc1	none
O=c1c(Cc2ccccc2)c(O)c2ccccc2n1-c1ccccc1	Dicer inh 4
Nc1ccc(CCc2nc3ccccc3o2)cc1	Dicer inh 6.6
O=C(O)c1ccc2nc(-c3ccccc3)sc2c1	Dicer inh 3.8
c1ccc(C(c2ccccc2)N2CC(Sc3nc4ccccc4s3)C2)cc1	none
O=C(COc1nnc(SCCS(=O)(=O)c2ccc(F)cc2)n1C1CC1)c1ccc(F)cc1	none
CSc1ccc(/C=C/c2nc(=O)c3ccccc3o2)cc1	none
